MPTP inh: blocks calcium-induced mitochondrial swelling; isolated mouse mitochondria, Ca2+ swelling absorbance, 30 min; inhibition, % at 10 µM; AID 602449; 360,000 compounds, 1.4% hits;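 active = inhibition of 50% or more, scaled per plate between neutral and stimulator controls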;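 also: 0% = DMSO wells given calcium and 100% = 1 mM EGTA wells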
Yeast superoxide: lowers age-related superoxide in aged yeast cells | S. cerevisiae aged cells, superoxide DHE fluorescence; hits give low values | AID 2690 | superoxide response (% of plate mean), % at 10 µM | 330,000 compounds, 0.18% hits;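 active = superoxide response under a set limit, about three screen SD below normal, cut at about 65% in these data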;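 also: yeast aged for seven days with compound at 30 °C before DHE staining; 100% = average MFI of all compound-treated wells on the plate with controls excluded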
Mot1-301 SUMO: blocks SUMOylation pathway, rescuing yeast Mot1-301 growth; S. cerevisiae Mot1-301 growth rescue, ATP luminescence, 38.5C; percent above DMSO median, 100 means doubled; growth rescue, % at 18.8 µM; 320,000 compounds, 1% hits; AID 2716;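 active = every valid replicate shows activation above 250% relative to neutral control wells; inactive = the rest, any valid replicate at or below 250%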;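 also: OY570 slx delta 5 strain wells were the positive control but not used for scaling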
aDG glyco up: increases alpha dystroglycan glycosylation. Pro5-aDG cells, alpha-DG glycosylation AlphaScreen (IIH6); 0% Pro5, 100% B10-LARGE cell signal. activation, % at 10 µM. 360,000 compounds, 0.22% hits. AID 624168;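 active = activation of at least 8% versus controls, or a plate z-score of at least 8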;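 also: Pro5 are CHO cells carrying HIG-tagged alpha-DG that lacks glycosylation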
Cardio protect: protects H9c2 cardiomyocytes from peroxide injury | H2O2 injury protection, ATPLite, 2 h | protection from H2O2 cell death, % at 20 µM | 360,000 compounds, 0.63% hits;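 active = compounds giving at least 50% protection of heart cells from peroxide-induced death in the single-dose screen, raw or plate-pattern-corrected value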;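 also: 0% = DMSO wells with peroxide and 100% = DMSO wells without peroxide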
FAS-TE inh: inhibitors of human fatty acid synthase thioesterase domain; 360,000 compounds, 0.67% hits; P49327; recombinant FAS-TE, OMFH fluorogenic substrate, fluorescence endpoint; inhibition, % at 15 µM;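 active = compounds whose normalised, plate-corrected inhibition of enzyme fluorescence in the single-dose primary screen is 50% or more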;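 also: 0% = DMSO with enzyme and 100% = substrate without enzyme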
The depositor's hits bear a star; x = not tested or not shown. Sampled rows, rich in hits. Any-hit rate of the full collection: about 3.8%.

SMILES	MPTP inh	Yeast superoxide	Mot1-301 SUMO	aDG glyco up	Cardio protect	FAS-TE inh
O=C(Nc1cc(=O)c2ccccc2o1)N1CCCCC1	-1.6	97.4	190.2	-0.2	104.2*	-10.3
O=C(CN(c1ccccc1F)S(=O)(=O)c1ccccc1)NC1CCCCCC1	-2.5	96.1	1.0	0.5	0.1	15.5
CCOc1ccccc1C(=O)N/N=C/c1cccc2cccnc12	-2.9	103.8	12.8	0.4	86.2*	-5.1
Cc1noc(NS(=O)(=O)c2ccc(NC(=O)c3cc(F)c(F)c(F)c3F)cc2)c1C	0.1	x	x	-0.1	0.2	-6.2
CC1CC(C)CN(c2nc3c(c(=O)n(C)c(=O)n3C)n2CCSc2nc3ccccc3o2)C1 (configuration not stated)	-2.9	x	x	0.0	10.4	10.6
Cc1nc(N2CCC(C)CC2)c2c(C)c(C(=O)Nc3ccc4c(c3)OCCO4)sc2n1	-0.8	107.0	-3.3	0.0	1.5	29.6
C/C(=N\NC(=O)c1cccc(C)c1O)c1ccc(NC(=O)Cc2ccccc2)cc1	0.6	104.0	-5.7	0.3	-1.7	-2.8
O=C1c2ccccc2NC(c2ccc(-c3ccc(Br)cc3)o2)N1O (configuration not stated)	1.1	98.0	-1.0	0.2	64.7*	-36.9
CSc1ccc(Cl)c(C(=O)Nc2cc(S(=O)(=O)N3CCOCC3)ccc2N2CCOCC2)c1	0.6	86.9	-5.1	-0.4	10.9	10.9
Cc1nc(N2CCN(c3ccccn3)CC2)c2c(C)c(C(=O)Nc3ccccc3F)sc2n1	4.7	101.2	638.8	-0.2	50.2*	33.3
CC(C)[C@H](NS(=O)(=O)c1ccccc1F)C(=O)OCC(=O)Nc1cccc(S(N)(=O)=O)c1	2.2	93.7	7.6	-1.2	3.5	-7.5
O=C(Cc1ccc(Br)cc1)NC1CCN(Cc2ccccc2)CC1	-1.5	95.0	282.5*	0.4	-0.4	-4.2
COc1ccccc1CNC(=O)c1ccc(CS(=O)Cc2cccc(Cl)c2)o1 (configuration not stated)	-0.6	118.3	-0.5	0.3	-1.4	-0.9
CC(C)(C)OC(=O)N1CCC(NC(=O)c2nc[nH]c2C(=O)NCC(=O)OCc2ccccc2)CC1	0.2	104.2	-0.9	-0.4	72.2*	-2.4
CC(C)(C)C(=O)Nc1ccc(S(=O)(=O)c2ccc(NC(=O)C(C)(C)C)cc2)cc1	-0.2	108.0	319.7*	-0.2	-0.6	4.6
O=[N+]([O-])c1cc(Cc2ccccc2)cc(C=Nc2ccc(N3CCOCC3)cc2)c1O	14.9	85.5	22.6	0.3	85.5*	1.8
O=C(NCc1ccc(F)cc1F)[C@@H]1CCCN1C(=O)[C@@H]1CCCN1C(=O)c1ccc(Cl)cc1	1.5	x	x	0.1	x	-3.5
O=C(CNc1cccc2ccccc12)N/N=C/c1ccc([N+](=O)[O-])o1	4.5	137.1	-5.1	8.2*	-0.8	13.7
COc1ccc(-c2nc3ccccc3nc2-c2ccc(OC)c(OC)c2)cc1OC	1.2	104.7	4.0	0.1	13.4	7.0
Cc1ccccc1C(=O)Oc1cccc(Nc2ncnc3ccccc23)c1	-1.7	108.2	x	6.3*	-23.2	12.8
Cc1onc(-c2c(Cl)cccc2Cl)c1C(=O)NNc1ccccc1	1.6	86.8	317.6*	0.2	7.0	-0.2
O=C(Nc1ccc(N2CCN(C(=O)c3ccc(Cl)cc3)CC2)cc1)c1ccc2c(c1)OCCO2	-1.1	98.3	-1.5	4.0*	-12.6	15.7
CC(C)Cc1nnc(NC(=O)c2ccc3c(=O)n4c(nc3c2)CCC4)s1	-0.4	102.2	-10.6	0.0	4.6	-2.5
CCN1C[C@@H]2[C@@H]3C(=O)N(C)C(=O)[C@@H]3[C@](Cc3ccccc3)(C1=O)N2C(=O)c1ccc(Cl)cc1	-1.4	x	x	0.0	2.3	-7.4
COc1ccc(NC(=O)CSc2nnc(Cn3cnc([N+](=O)[O-])n3)n2C)cc1	0.8	109.1	343.9*	-0.1	3.2	-8.5
SMILES	MPTP inh	Yeast superoxide	Mot1-301 SUMO	aDG glyco up	Cardio protect	FAS-TE inh
OC(CNC1CCCC1)COc1ccc(-c2ccccc2)cc1 (configuration not stated)	2.0	97.9	12.1	7.2	-3.1	-0.7
O=C(COC(=O)c1cc([N+](=O)[O-])ccc1NCCO)c1ccc(Cl)cc1	1.2	88.2	2.7	0.3	4.6	46.3
COCCN1C[C@@H](CO)O[C@@H](n2cnc3c(NCc4ccncc4)ncnc32)C1	0.0	x	x	-0.1	5.9	-3.7
COc1ccc(CNC(=O)COC(=O)c2cc(C)oc2C)cc1	1.6	x	x	-0.1	1.5	0.6
COc1cccc(OC)c1C(=O)Nc1ccc(Br)c(C(=O)c2ccccc2)c1	-1.9	90.7	-11.1	-0.3	54.5*	15.9
Cc1cc(C)c2cc(C#N)c(NCCCNC(=O)c3ccncc3)nc2c1	1.4	x	x	0.2	24.2	-6.0
O=C(CSc1nc2ccccc2c(=O)[nH]1)c1ccc(O)c(O)c1	0.3	87.0	63.5	-0.1	57.7*	-5.0
Cc1cnc(NC(=O)COc2cccc3c2OC(C)(C)C3)s1	-0.7	95.2	254.9*	0.1	4.2	-3.9
COc1ccc(CNS(=O)(=O)c2ccc(Br)s2)cc1	-0.4	104.2	184.7	0.1	-1.1	4.2
CC1=C(O)C(=O)C(C2=C(O)C(=O)C(C)=C(O)C2=O)=C(O)C1=O	-1.8	x	x	0.0	3.4	-0.4
O=[N+]([O-])c1ccc(Oc2cccc(C(F)(F)F)c2)nc1	1.6	112.0	13.0	0.0	5.1	-5.9
CC(C)C[C@@]12C(=O)N(c3cccc(F)c3)C(=O)N1[C@H](c1ccc(Cl)cc1)[C@@H]1C(=O)N(C3CCCCC3)C(=O)[C@@H]12	1.7	92.5	112.3	0.1	6.3	62.2*
CCn1nnc2cc(C(=O)Nc3cccc(S(=O)(=O)N(C)C)c3)ccc21	-2.5	83.4	-16.9	-0.2	9.7	0.0
CCOC(=O)C1=NN(C(=O)c2ccco2)C2(CC2)C1	1.4	93.2	-7.1	-0.1	71.7*	-11.4
C[C@H](CO)N1C[C@H](C)[C@@H](CN(C)S(=O)(=O)c2ccccc2)Oc2ccc(NC(=O)Nc3ccccc3)cc2C1=O	1.6	96.2	2.3	0.0	75.6*	5.5
C=CCn1c(Cc2c[nH]c3ccccc23)nnc1SCC(=O)NCc1ccccc1	2.5	93.5	4.4	0.0	6.1	-4.0
CC(=O)Nc1nc(C)c(-c2csc(Nc3cccc(C(C)=O)c3)n2)s1	-0.7	103.0	-22.3	0.0	65.6*	-2.5
CN1CCN(Cc2nc3c(c(=O)n(C)c(=O)n3C)n2CCCc2ccccc2)CC1	0.9	115.3	75.8	2.2	-6.1	-2.6
O=S(=O)(c1ccccc1)N1N=C(c2cccs2)CC1c1cccc(O)c1 (configuration not stated)	0.0	112.9	180.3	0.7	0.1	7.3
Cc1ccc(-n2c(CCc3ccccc3)n[nH]c2=S)cc1C	-1.3	111.1	-3.7	-0.1	3.9	3.7
COc1ccc(C2CC(c3cccs3)n3nc(N)nc3N2)cc1 (configuration not stated)	-1.2	105.1	-14.2	-0.1	62.0*	-5.6
CC(=O)c1cc(NC(=O)c2ccc([N+](=O)[O-])cc2)c(=O)oc1C	0.4	101.5	586.2	-0.3	8.1	-1.0
COc1cccc(C(=O)c2ccncc2C(=O)O)c1OC	-0.5	x	x	0.0	1.8	-3.4

High-throughput results from PubChem.
